Rows were chosen to be rich in hits. Some 4.4% of all compounds tested hit in one or more screens of this group.
PfHsp90 yeast 2 = inhibits growth of yeast expressing Plasmodium falciparum Hsp90; S. cerevisiae expressing PfHsp90, BacTiter-Glo ATP, 48 h; yeast lacking PDR1 and PDR3 efflux regulators; inhibition, % at 9.4 µM; actives 0.32% (n = 310,000); AID 504621;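 active = every replicate shows inhibition above about 80%, whatever the replicate mean, limit read from the data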
TIM10 inh = growth inhibitors of TIM10 yeast strain. S. cerevisiae TIM10 strain growth, BacTiter-Glo luminescence, 24 h. inhibition, % at 10 µM. actives 1.4% (n = 330,000). AID 463195;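 active = inhibition of 40% or more at the single tested concentration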;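 note: wild-type TIM10 isogenic control strain grown at permissive 25 °C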
SKKanGAS inh = SKKanGAS growth inhibition; inhibition, % at 7.5 µM; S. pyogenes SKKanGAS, kanamycin growth, BacTiter-Glo, 6 h; actives 1.3% (n = 300,000);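 active = mean replicate score, as percent of positive control median, at least 50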;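 note: strain carries kanamycin resistance gene driven by streptokinase promoter and grows in 40 µg/ml kanamycin; loss of luminescence reflects streptokinase promoter inhibition or plain growth inhibition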
tim23-1 inh = tim23-1 yeast growth inhibition; AID 463212; inhibition, % at 20 µM; actives 1.3% (n = 330,000); S. cerevisiae tim23-1 growth, BacTiter-Glo luminescence, 24 h;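 active = growth inhibition of the mutant yeast at or above 50%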;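 note: temperature-sensitive mutant grown at 25 °C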
tim10-1 inh = inhibits growth of tim10-1 mutant yeast; S. cerevisiae tim10-1 ts strain growth, BacTiter-Glo, 24 h; inhibition, % at 20 µM; actives 2.2% (n = 330,000);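 active = inhibition of at least 40%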;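 note: mutant grown at 25 °C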
tim10-1 conf = confirmation of tim10-1 mutant yeast growth inhibitors | shares compounds with tim10-1 inh | S. cerevisiae tim10-1 ts strain growth, BacTiter-Glo, 24 h | inhibition, % at 20 µM | actives 56% (n = 7,400) | AID 463213;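 active = inhibition of yeast growth at or above a set limit in either of two repeat tests at 20 µM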;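 note: tim10-1 mutant grown at permissive 25 °C to find synthetic lethal compounds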
Of the large screens only hits and unclear results are named; the others gave an inactive call (follow-up assays come after a bar, where shown).

COc1ccc(/C=N/c2c(-c3ccc(OC)cc3)nc3n2CCS3)cc1	tim10-1 inh 40 | tim10-1 conf inactive
CCOC(=O)C1CCN(C(=O)CN(Cc2ccc(Cl)cc2)S(C)(=O)=O)CC1	tim10-1 inh 97 | tim10-1 conf inactive
O=S(=O)(c1ccc(Oc2ccc(S(=O)(=O)N(CCO)CCO)cc2)cc1)N(CCO)CCO	none
CCOC(=O)CCc1cnccc1-c1cccc(OC)c1O	none
CC1CCN(S(=O)(=O)c2ccc(C(=O)Nc3ccccn3)cc2)CC1	none (no result: PfHsp90 yeast 2)
O=C(NCCc1c[nH]c2ccccc12)c1ccc2c(c1)OCO2	none
O=C(Nc1cccc(Cl)c1)Nc1nccs1	none
O=C(Nc1ccccc1-c1nc2ccccc2[nH]1)c1ccc(N2C(=O)CCC2=O)cc1	none
O=C1C=C(c2ccc(Cl)c(C(F)(F)F)c2)C[C@@H](c2ccc3c(c2)OCO3)C1	none (no result: SKKanGAS inh)
CCCn1c(=O)c(C(=O)NNC(=O)Cc2ccccc2)c(O)c2ccccc21	none
COCCCNC(=O)c1c(N)n(/N=C/c2cccs2)c2nc3ccccc3nc12	tim10-1 inh 41.5 | tim10-1 conf inactive
Brc1cccc(-c2nc3cccnc3nc2-c2cccc(Br)c2)c1	none
NC(=S)N=Nc1c(O)n(Cc2ccc(F)cc2)c2ccccc12	none
Cc1c(C(=O)N2CCN(Cc3ccc4c(c3)OCO4)CC2)sc2ncnc(N3CCN(c4ccccc4F)CC3)c12	tim10-1 inh 41.4 | tim10-1 conf inactive
Oc1ccccc1CNc1ccc(OC(F)(F)F)cc1	tim10-1 inh 42 | tim10-1 conf inactive
N#CCC(=O)N1CCN(C=O)CC1	none
C=CCN(c1ccccc1)S(=O)(=O)c1cccc(C(=O)Nc2nc3ccccc3[nH]2)c1	none
O=C(c1cc2c(=O)n3ccccc3nc2s1)N1CCN(Cc2ccc3c(c2)OCO3)CC1	tim10-1 inh 43.1 (no result: PfHsp90 yeast 2) | tim10-1 conf inactive
O=C1[C@@H](Oc2ccccc2)[C@@H](c2cccnc2)N1c1ccccc1	none (no result: SKKanGAS inh)
Cc1oc(=O)c(NC(=O)c2ccccc2)cc1C(N)=O	none (no result: SKKanGAS inh)
Cc1ccc(S(=O)(=O)Nc2ncccn2)cc1	none
Cc1ccc(S(=O)(=O)CCC(=O)OC2CC(C)OC2=O)cc1 (stereo not drawn)	none (no result: PfHsp90 yeast 2, SKKanGAS inh)
COc1cc2ccccc2cc1C(=O)NC(=S)Nc1cccc(C(=O)O)c1	none
CC(C)Nc1nc(-c2ccccc2)nc(-n2ccnc2)n1	tim10-1 inh 40.5 (no result: PfHsp90 yeast 2) | tim10-1 conf inactive
COc1cc(S(=O)(=O)Nc2ccccc2C(=O)N2CCCCC2)ccc1NC(C)=O	none (no result: SKKanGAS inh)
O=C(CNC(=O)C1COc2ccccc2O1)N/N=C\c1ccc(Br)cc1 (stereo not drawn)	tim10-1 inh 60 | tim10-1 conf inactive
CCC(=O)Nc1cccc(C(=O)/C=C/c2ccccc2)c1	tim10-1 inh 42.0 | tim10-1 conf 42.6
O=C(O)/C=C\c1cn(-c2ccccc2)nc1-c1cc2ccccc2o1	PfHsp90 yeast 2 inconclusive
CC1=NN(c2ccc(Cl)cc2)C(=O)C1	tim10-1 inh 47 | tim10-1 conf inactive
CCCOC(=O)c1ccc(NC(=O)c2c(Cl)ccc(Cl)c2OC)cc1	tim10-1 inh 48 | tim10-1 conf 32
O=C(Nc1nc2ccccc2[nH]1)c1ccc(Cl)cc1	none
COc1cccc(C2=Nc3cccc4cccc(c34)N2)c1	none
COc1ccccc1NCCC(=O)OCC(=O)Nc1ccccc1Cl	none (no result: SKKanGAS inh)
COc1ccc(Nc2nc(S(=O)(=O)c3ccc(C)cc3)c(Cl)s2)cc1	tim10-1 inh 42.1 | tim10-1 conf inactive
Cc1ccc(C2C(C#N)=C(N)Oc3n[nH]c(-c4cccs4)c32)s1 (stereo not drawn)	tim10-1 inh 45.8 | tim10-1 conf inactive
CSc1ccccc1NC(=S)N/N=C/c1cccn1Cc1cccc(C)c1	none
Cc1cccc(OCC(=O)Nc2nccs2)c1C	tim10-1 inh 42.4 | tim10-1 conf inactive
Cc1cc(C)n(CC(=O)c2ccc(Cl)cc2)n1	none
Cc1cc(-c2ccc(C)c(S(=O)(=O)NCc3cccc(Br)c3)c2)on1	tim10-1 inh 40.9 | tim10-1 conf inactive
O=C(NNC(=S)NC(=O)C12CC3CC(CC(C3)C1)C2)c1ccncc1	SKKanGAS inh 108, tim10-1 inh 60 | tim10-1 conf inactive
O=[N+]([O-])c1ccc(N=Nc2ccc(O)cc2O)cc1	SKKanGAS inh inconclusive, tim10-1 inh 59.0 | tim10-1 conf 44.2
CN(C)S(=O)(=O)c1cccc(NC(=S)NN=C(Cc2ccccc2)Cc2ccccc2)c1	tim10-1 inh 43.6 | tim10-1 conf inactive
Cc1nn(C)cc1/C=N/NC(=S)Nc1ccc(Cl)cc1Cl	none
CC[C@]12C(=O)N(C)C[C@H]([C@@H]3C(=O)N(Cc4ccccc4)C(=O)[C@@H]31)N2C(=O)c1ccc(Br)cc1	none (no result: TIM10 inh, SKKanGAS inh, tim23-1 inh, tim10-1 inh)
COc1ccc(C2NC(=S)NC3=C2CCc2cc(OC)ccc23)cc1 (stereo not drawn)	tim10-1 inh 54.3 | tim10-1 conf 40.3
CSc1ccc(/C=C/C(=O)c2ccc(NC(=O)C(C)C)cc2)cc1	tim10-1 inh 41.7 | tim10-1 conf 40.2
COc1cc2c(cc1NC(=O)CSc1nc3ccccc3[nH]1)oc1ccccc12	tim10-1 inh 41 | tim10-1 conf inactive
C=CCOc1ccccc1/C=c1\sc2nc(=O)c(C)nn2c1=O	tim10-1 inh 45 (no result: SKKanGAS inh) | tim10-1 conf 50
Cc1c(C(=O)Nc2ccc3c(c2)OCCO3)sc2ncnc(N3CCCCC3C)c12 (stereo not drawn)	tim10-1 inh 46.3 | tim10-1 conf inactive
COc1ccc(/C=c2\sc3nc(-c4ccccc4OC)nn3c2=O)c(OC)c1	none
Cn1cc(Cl)c(C(=O)Nc2nc3ccccc3s2)n1	tim10-1 inh 44 | tim10-1 conf inactive
O=C(Nc1ccc(Cl)cc1)NC1CCCCC1Cc1ccco1 (stereo not drawn)	tim10-1 inh 47.2 | tim10-1 conf 41.0
CCN(C(=O)COC(=O)/C=C/c1nc2ccccc2s1)c1c(N)n(Cc2ccccc2)c(=O)[nH]c1=O	none (no result: TIM10 inh, SKKanGAS inh, tim23-1 inh, tim10-1 inh)
O=c1c2c(-c3cccs3)csc2ncn1/N=C/c1ccc(OC(F)F)cc1	tim10-1 inh 47 | tim10-1 conf 39
O=C(CCN1C(=O)/C(=C/c2ccccc2)SC1=S)N1CCCCCC1	tim10-1 inh 44 | tim10-1 conf 36
Cc1ccc(CNc2oc(-c3ccco3)nc2C#N)cc1	none
COc1ccc(NC(=O)c2ccc(Cl)c(S(=O)(=O)N3CCc4ccccc4C3)c2)cn1	tim10-1 inh 47 | tim10-1 conf inactive
